Records with an inconclusive call do not appear. Calls of active or inactive are those of the source. Calls come from the whole dose curve; as a rule, active = well fitted activation curve with a large enough effect; inconclusive = small, poorly fitted or top-dose-only effect; inactive = no such curve, though single readings can be large or run the other way.
Experiment: qHTS Assay for NPC1 Promoter Activators: Hit Validation Using Firefly Luciferase Read-Out for Rab9
Conditions: Huh7 Rab9 promoter firefly luciferase reporter, 24 h; series mostly up to 46.1 µM; activation: at the top concentration
Description: Niemann Pick Type C (NPC) is a rare neurodegenerative lipidosis that is characterized by lipid storage in the endosomal/lysosomal system. Treatment modalities for this devastating disease are currently non-existent due to the severe obstacles associated with accessing the central nervous system with proteins or genes. The majority of mutations causing NPC disease are missense mutations that are distributed throughout the length of the NPC1 protein, with the most prevalent being the I1061T allele. Although NPC1 mutant proteins may be functional, they are typically trapped in the ER due to misfolding. […] We have developed and optimized a cell based renilla luciferase reporter assay in 1536 well format for the identification of up-regulators of the mutant Rab9 promoter. This assay presents data on the validation of hits from the primary screen, which used a firefly luciferase read-out. NIH Chemical Genomics Center [NCGC] NIH Molecular Libraries Probe Production centers Network [MLPCN] MLPCN Grant: MH089375 Assay Submitter (PI): Yiannis A. Ioannou
Huh7 cells stably expressing NPC promoter-luciferase will be seeded at 1,500 cells/well in 5 uL in 1,536-well white opaque plates with 23 nL/well of compound in DMSO solution. The assay plates will be incubated at 37 deg C for 24 hours, after which 3 uL/well BriteLite plus luciferase detection reagent mixture (Perkin Elmer) will be added. Luminescence signal will be measured in a ViewLux plate reader (Perkin Elmer) after a 10 minute incubation at the room temperature.
For `CC1CCCN(S(=O)(=O)c2ccc(C(=O)Nc3nnc(-c4ccncc4)o3)cc2)C1` (stereo not drawn), the “activation” value was -34.8% (inactive).
In the case of `O=C(CSc1nccn1Cc1ccco1)Nc1ccccc1F`, the “activation” value is reported as 25.6% (inactive).
With `Cc1cccc(N2CCN(C(=S)c3ccccc3)CC2)c1` the “activation” value was 24.4% (inactive).
For `CC(C)CC(=O)N1CCN(c2ccc(NC(=O)c3ccco3)cc2)CC1`, the “activation” value was 19.6% (inactive).
In the case of `O=C(NC(=S)Nc1ccc(CN2CCCCC2)cc1)c1cc2ccccc2o1`, the “activation” value is reported as 16.3% (inactive).
In the case of `N#CC/C(N)=N/NC(=O)CCCNc1ncc(C(F)(F)F)cc1Cl`, the Potency is reported as 19.9 µM (active).
In the case of `COc1ccc(-c2csc(N(CCCN(C)C)C(=O)c3ccccc3C)n2)cc1`, the “activation” value is reported as -38% (inactive).
With `CCOC(=O)c1ccc(NC(=O)Oc2cc(C)c(Cl)cc2C(C)C)cc1` the “activation” value was 12.2% (inactive).
For `O=C(CSc1nnc(-c2ccccc2)o1)Nc1ccccc1F`, the Potency was 0.112 µM (active).
In the case of `Cc1ccc(NC(=O)NC(=O)c2ccccc2)cc1F`, the Potency is reported as 0.445 µM (active).
With `Cc1ccc(NC(=O)COC(=O)C2C3CC4OC(=O)C2C4C3)cc1Cl` (stereo not drawn) the “activation” value was 26.1% (inactive).
For `COc1ccc([N+](=O)[O-])cc1COc1ccc2c(-c3ccccc3)cc(=O)oc2c1`, the “activation” value was 12.7% (inactive).
With `CCc1cc2c(N=Nc3c(O)[nH]c4ccccc34)ncnc2s1` the “activation” value was 21.6% (inactive).
